Test results reported in PubChem BioAssay (Tox21).
“And” between values parts separate entries of the source, which are not always exact repeats. Equal entries are not always repeated. The source made the active and inactive calls. Unless noted, calls follow the shape of the dose curve; as a rule, active = well fitted curve in the direction sought with a large enough effect in the repeat runs; inconclusive = weak or mixed curves; inactive = no such curve, though single readings can be large; an effect the other way counts as inactive or inconclusive.

Experiments:
[1] = qHTS assay to identify small molecule antagonists of the thyroid receptor (TR) signaling pathway - cell viability counter screen (AID 743064); also: nearly all actives have a fitted effect of over 50% in size; also: potency is read from the fitted curve at half-maximal effect
In short: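 GH3.TRE-Luc rat pituitary cells carrying a TRE-luciferase reporter were treated with compound plus 1 nM T3 (final) for 23.5 h at 37 °C. Viability was then read in the same wells by CellTiter-Fluor fluorescence after a further 30 min.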

[2] = qHTS assay to identify small molecule antagonists of the thyroid receptor (TR) signaling pathway (AID 743065); also: nearly all actives have a fitted effect of over 55% in size; also: potency is read from the fitted curve at half-maximal effect
In short: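 GH3.TRE-Luc rat pituitary cells carrying two TR response elements driving luciferase were plated for 4 h, given compound plus 1 nM T3 (final), and incubated 23.5 h at 37 C. ONE-Glo luminescence measured reporter inhibition; CellTiter-Fluor fluorescence tracked cytotoxicity.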

[3] = test system: thyroid hormone receptor (rat, GH3 cells); experiment: qHTS assay to identify small molecule agonists of the thyroid receptor (TR) signaling pathway (AID 743066; calls by dose curve)
[4] = target: Estrogen receptor (Homo sapiens) (UniProt P03372); experiment: qHTS assay to identify small molecule antagonists of the estrogen receptor alpha (ER-alpha) signaling pathway (AID 743069; active = well fitted curve in the direction sought with a large enough effect in the signal ratio in the repeat runs, not every such curve was filed as active; inconclusive = weak or mixed curves, or effect the other way; inactive = no such curve, though single readings can be large or run the other way; the % refers to the signal ratio; also: potency is read from the fitted curve at half-maximal effect)
Sequence of Estrogen receptor (Homo sapiens) (P03372 whole entry, looked up): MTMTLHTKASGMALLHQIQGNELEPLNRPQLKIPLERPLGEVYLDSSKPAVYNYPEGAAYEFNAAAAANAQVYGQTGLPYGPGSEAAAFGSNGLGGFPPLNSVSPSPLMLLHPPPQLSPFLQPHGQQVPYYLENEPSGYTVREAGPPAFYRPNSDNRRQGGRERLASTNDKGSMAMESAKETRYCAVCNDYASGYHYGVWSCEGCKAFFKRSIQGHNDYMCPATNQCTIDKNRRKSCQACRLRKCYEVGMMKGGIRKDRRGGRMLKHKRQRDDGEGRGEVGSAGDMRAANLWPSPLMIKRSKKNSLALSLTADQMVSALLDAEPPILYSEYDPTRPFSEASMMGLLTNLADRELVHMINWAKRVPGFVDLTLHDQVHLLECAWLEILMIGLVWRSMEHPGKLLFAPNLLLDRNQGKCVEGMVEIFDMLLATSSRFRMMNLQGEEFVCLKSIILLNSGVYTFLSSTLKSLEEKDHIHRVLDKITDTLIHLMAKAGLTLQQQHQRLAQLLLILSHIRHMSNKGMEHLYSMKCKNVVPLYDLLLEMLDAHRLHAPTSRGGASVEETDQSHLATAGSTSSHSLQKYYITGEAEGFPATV
In short: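 Screening used a UAS-driven beta-lactamase reporter integrated into HEK293 cells expressing ER-alpha, stimulated with 17beta-estradiol alongside test compounds over 18 hr at 37C; signal came from LiveBLAzer B/G FRET fluorescence.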

[5] = target: Estrogen receptor (Homo sapiens) (UniProt P03372); experiment: qHTS assay to identify small molecule agonists of the estrogen receptor alpha (ER-alpha) signaling pathway (AID 743075; calls by dose curve; also: potency is read from the fitted curve at half-maximal effect)
[6] = target: Estrogen receptor (Homo sapiens) (UniProt P03372); experiment: qHTS assay to identify small molecule agonists of the estrogen receptor alpha (ER-alpha) signaling pathway using the BG1 cell line (AID 743079); also: nearly all actives have a fitted effect of over 20% in size; also: potency is read from the fitted curve at half-maximal effect
[7] = qHTS assay to identify small molecule antagonists of the estrogen receptor alpha (ER-alpha) signaling pathway using the BG1 cell line (AID 743080; calls by dose curve;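 also: BG1 cells stimulated with 17beta-estradiol alongside compound; nearly all actives have a fitted effect of over 25% in size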; also: potency is read from the fitted curve at half-maximal effect)
In short: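 Seeding, 24 h rest, compound transfer from DMSO, 17beta-estradiol addition, 21.5 h incubation, CellTiter-Fluor (30 min, 37 C), then ONE-Glo (30 min, room temperature): this sequence was run on BG1-Luc-4E2 reporter cells.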

[8] = qHTS assay to identify small molecule antagonists of the estrogen receptor alpha (ER-alpha) signaling pathway using the BG1 cell line - cell viability counter screen (AID 743081);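 also: compound given together with 17beta-estradiol as the ER stimulus; series mostly up to about 70 µM; nearly all actives have a fitted effect of over 45% in size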
Aromatase (Homo sapiens) = Aromatase (Homo sapiens) (UniProt P11511); experiment: qHTS assay to identify aromatase inhibitors (AID 743083); also: nearly all actives have a fitted effect of over 55% in size; also: potency is read from the fitted curve at half-maximal effect
Sequence of Aromatase (Homo sapiens) (P11511 whole entry, looked up): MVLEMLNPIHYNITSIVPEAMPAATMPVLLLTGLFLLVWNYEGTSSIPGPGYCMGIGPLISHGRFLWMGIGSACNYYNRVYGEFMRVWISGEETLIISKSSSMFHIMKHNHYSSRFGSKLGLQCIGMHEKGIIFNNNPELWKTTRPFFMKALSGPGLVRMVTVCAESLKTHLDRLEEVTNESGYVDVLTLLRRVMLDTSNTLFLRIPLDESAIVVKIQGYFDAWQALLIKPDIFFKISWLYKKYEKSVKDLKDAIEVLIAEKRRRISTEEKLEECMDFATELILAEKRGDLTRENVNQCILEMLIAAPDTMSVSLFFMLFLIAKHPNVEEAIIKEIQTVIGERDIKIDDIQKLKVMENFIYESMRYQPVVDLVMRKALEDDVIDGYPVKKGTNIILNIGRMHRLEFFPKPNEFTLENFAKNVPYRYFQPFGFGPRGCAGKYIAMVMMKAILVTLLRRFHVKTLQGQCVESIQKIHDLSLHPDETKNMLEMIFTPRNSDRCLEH

[9] = qHTS assay to identify aromatase inhibitors - cell viability counter screen (AID 743084);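 also: cells stimulated with testosterone during compound exposure; nearly all actives have a fitted effect of over 55% in size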; also: potency is read from the fitted curve at half-maximal effect
[10] = target: Aryl hydrocarbon receptor (Homo sapiens) (UniProt P35869); experiment: qHTS assay to identify small molecule that activate the aryl hydrocarbon receptor (AhR) signaling pathway (AID 743085);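 also: HG2L7.5c1 human HepG2 liver cells with stably integrated DRE-driven firefly reporter; series mostly up to about 70 µM; nearly all actives have a fitted effect of over 15% in size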
Sequence of Aryl hydrocarbon receptor (Homo sapiens) (P35869 whole entry, looked up): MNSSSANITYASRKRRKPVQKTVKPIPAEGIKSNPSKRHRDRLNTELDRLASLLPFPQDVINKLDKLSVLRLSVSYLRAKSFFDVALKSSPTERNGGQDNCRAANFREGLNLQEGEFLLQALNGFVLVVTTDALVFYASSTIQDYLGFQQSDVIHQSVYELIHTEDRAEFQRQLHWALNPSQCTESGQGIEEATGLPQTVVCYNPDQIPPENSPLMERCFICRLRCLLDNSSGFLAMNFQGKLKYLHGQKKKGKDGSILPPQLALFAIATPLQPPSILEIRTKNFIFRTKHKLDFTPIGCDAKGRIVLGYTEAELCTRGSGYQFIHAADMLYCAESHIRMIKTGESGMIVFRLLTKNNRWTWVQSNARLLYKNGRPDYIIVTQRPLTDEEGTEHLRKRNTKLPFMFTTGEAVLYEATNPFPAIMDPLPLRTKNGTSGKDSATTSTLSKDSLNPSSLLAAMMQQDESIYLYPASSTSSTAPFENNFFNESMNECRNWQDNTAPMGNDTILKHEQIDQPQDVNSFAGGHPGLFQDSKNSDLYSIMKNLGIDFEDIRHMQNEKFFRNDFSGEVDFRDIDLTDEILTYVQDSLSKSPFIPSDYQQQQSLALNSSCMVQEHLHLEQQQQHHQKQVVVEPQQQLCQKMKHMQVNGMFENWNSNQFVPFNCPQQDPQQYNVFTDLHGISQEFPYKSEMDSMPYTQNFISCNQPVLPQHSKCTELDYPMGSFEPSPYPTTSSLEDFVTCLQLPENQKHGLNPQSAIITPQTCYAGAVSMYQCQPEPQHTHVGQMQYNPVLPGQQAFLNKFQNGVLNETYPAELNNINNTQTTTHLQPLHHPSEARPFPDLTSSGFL
In short: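 HepG2 cells (HG2L7.5c1) stably carrying a firefly luciferase reporter driven by 20 dioxin responsive elements were exposed to compound for 24 h at 37C after a 5 h settling period; luminescence rise (ONE-Glo) indicated activation.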

[11] = qHTS assay to identify small molecule that activate the aryl hydrocarbon receptor (AhR) signaling pathway - cell viability counter screen (AID 743086); also: nearly all actives have a fitted effect of over 45% in size; also: potency is read from the fitted curve at half-maximal effect
In short: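 HepG2-AhR-luc (HG2L7.5c1) cells, 4000/well, were preincubated 5 h at 37C, exposed to compound in qHTS format for 24 hr at 37C, then given CellTiter-Fluor for 30 min; viability was read as fluorescence in the reporter wells.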

[12] = target: Peroxisome proliferator-activated receptor gamma (Homo sapiens) (UniProt P37231); experiment: qHTS assay to identify small molecule agonists of the peroxisome proliferator-activated receptor gamma (PPARg) signaling pathway (AID 743094; active = well fitted activation curve with a large enough effect in the signal ratio in the repeat runs, not every such curve was filed as active; inconclusive = weak or mixed curves, or effect the other way; inactive = no such curve, though single readings can be large or run the other way; the % refers to the signal ratio; also: potency is read from the fitted curve at half-maximal effect)
Sequence of Peroxisome proliferator-activated receptor gamma (Homo sapiens) (P37231 whole entry, looked up): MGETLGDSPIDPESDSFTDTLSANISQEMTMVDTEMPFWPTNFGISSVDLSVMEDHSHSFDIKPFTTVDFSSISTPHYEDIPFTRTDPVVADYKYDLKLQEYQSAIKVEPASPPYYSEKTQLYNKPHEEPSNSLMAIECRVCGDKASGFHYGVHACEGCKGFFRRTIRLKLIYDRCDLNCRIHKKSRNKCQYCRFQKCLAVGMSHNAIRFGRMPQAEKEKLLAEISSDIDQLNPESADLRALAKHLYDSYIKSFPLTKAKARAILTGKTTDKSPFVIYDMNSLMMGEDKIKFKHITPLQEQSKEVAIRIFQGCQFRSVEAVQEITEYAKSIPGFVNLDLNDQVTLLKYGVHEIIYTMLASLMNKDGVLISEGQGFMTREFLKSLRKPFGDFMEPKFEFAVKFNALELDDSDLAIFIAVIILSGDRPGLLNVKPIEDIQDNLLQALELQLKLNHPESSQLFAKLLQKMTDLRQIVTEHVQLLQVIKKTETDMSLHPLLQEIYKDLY
In short: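 Agonist activity was taken from a beta-lactamase reporter (FRET substrate, 1 h at room temperature) in HEK293H cells carrying a PPARg UAS-bla construct. Compounds in DMSO were incubated 17 h at 37C after a 5 h cell pre-incubation.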

[13] = qHTS assay to identify small molecule antagonists of the peroxisome proliferator-activated receptor gamma (PPARg) signaling pathway - cell viability counter screen (AID 743194); conditions: Potency: co-treated with 50 nM rosiglitazone unless noted; also: nearly all actives have a fitted effect of over 55% in size; also: potency is read from the fitted curve at half-maximal effect
In short: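 PPARg-UAS-bla HEK293H cells were plated, rested 5 h at 37 C, then treated with compounds plus rosiglitazone (50 nM final) for 17 h at 37 C; viability was then read by CellTiter-Glo luminescence after 30 min at room temperature.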

[14] = qHTS assay for small molecule agonists of the antioxidant response element (ARE) signaling pathway - cell viability counter screen (AID 743203; calls by dose curve; also: nearly all actives have a fitted effect of over 55% in size; also: potency is read from the fitted curve at half-maximal effect)
In short: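 Viability counter screen: CellTiter-Glo luminescence, read after 30 min at room temperature, in ARE-bla HepG2 wells. Compound exposure lasted 16 h at 37C/5% CO2, following a 5 h pre-incubation of the cells after plating.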

[15] = qHTS assay to identify small molecule antagonists of the estrogen receptor alpha (ER-alpha) signaling pathway - cell viability counter screen (AID 743074; calls by dose curve; also: nearly all actives have a fitted effect of over 45% in size; also: potency is read from the fitted curve at half-maximal effect)
[16] = qHTS assay for small molecule activators of the heat shock response signaling pathway - cell viability counter screen (AID 743209); also: nearly all actives have a fitted effect of over 50% in size; also: potency is read from the fitted curve at half-maximal effect
In short: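 Cytotoxicity counter screen run in the same wells as the heat-shock bla reporter assay: HeLa HSE-bla cells, 5 h compound exposure at 37 C, viability read by CellTiter-Glo luminescence.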

[17] = qHTS assay for small molecule activators of the heat shock response signaling pathway (AID 743210; active = well fitted activation curve with a large enough effect in the signal ratio in the repeat runs, with a control signal flat, not every such curve was filed as active; inconclusive = weak or mixed curves; the % refers to the signal ratio;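 also: HeLa cells with beta-lactamase reporter driven by heat shock elements; series mostly up to about 63 µM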)
In short: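 Activation of heat shock element-controlled beta-lactamase expression is measured in HeLa cells by LiveBLAzer FRET fluorescence, with compound exposure lasting 5 h at 37 C and substrate loading 2.5 h at room temperature.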

[18] = qHTS assay for small molecule agonists of the antioxidant response element (ARE) signaling pathway (AID 743202; active = well fitted activation curve with a large enough effect in the signal ratio in the repeat runs, not every such curve was filed as active; inconclusive = weak or mixed curves, or effect the other way; inactive = no such curve, though single readings can be large or run the other way; the % refers to the signal ratio; also: potency is read from the fitted curve at half-maximal effect)
In short: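 Steps: seed ARE-bla HepG2 cells (2,000/well); incubate 5 h at 37 C; add compounds by pin tool; incubate 16 h at 37 C; add FRET substrate; read fluorescence after 2 h at RT.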

[19] = target: Peroxisome proliferator-activated receptor gamma (Homo sapiens) (UniProt P37231); experiment: qHTS assay to identify small molecule antagonists of the peroxisome proliferator-activated receptor gamma (PPARg) signaling pathway (AID 743191; calls by dose curve; also: series mostly up to about 63 µM; nearly all actives have a fitted effect of over 30% in size)
In short: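 GeneBLAzer PPARg UAS-bla HEK293H cells carrying a UAS-driven beta-lactamase reporter were plated at 3000 cells/well, preincubated 5 h at 37C, then given compound for 17 h at 37C; LiveBLAzer B/G FRET substrate was read after 1 h at room temperature.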

Measured: Potency

ClC1=C(Cl)C2(Cl)C3C(Cl)C=CC3C1(Cl)C2(Cl)Cl (stereo not given)
active: [1] 30.8 µM and 54.5 µM | [2] 43.5 µM and 54.5 µM | Aromatase (Homo sapiens) 68.6 µM | [13] 55.2 µM and 24.5 µM | [14] 61.1 µM
not listed: [15] | [16] | [17] | [18] | [19]
inactive: all other assays above

ClCc1ccc(Cl)cc1Cl
not listed: [4] | [12] | [13] | [18] | [19]
inactive: all other assays above

CCOC(=O)CC(=O)CCl
active: [1] 61.1 µM | [2] 61.1 µM | Aromatase (Homo sapiens) 30.6 µM | [9] 30.6 µM | [12] 21.9 µM
inactive: [3] | [15] | [5] | [6] | [8] | [10] | [11] | [14]

CN(C)C1CSSSC1
active: [18] 34.3 µM
not listed: [11] | [13] | [19]
inactive: all other assays above

COc1cc(C=O)cc2c1[C@H](COC(N)=O)[C@]1(OC(C)=O)ON2C[C@H]2[C@@H]1N2C(C)=O
active: [1] 0.864 µM | [2] 0.433 µM | [4] 5.49 µM [inconclusive] | [7] 217 nM | Aromatase (Homo sapiens) 3.44 µM | [11] 0.306 µM | [14] 0.154 µM | [16] 2.45 µM
inactive: [3] | [5] | [10] | [13] | [17]

C1CCC2CCCCC2C1 (stereo not given)
not listed: [18] | [19]
inactive: all other assays above

C=CCC1=C(C)C(OC(=O)C2C(C=C(C)C)C2(C)C)CC1=O (stereo not given)
inactive: [3] | [5]
active: [1] 49.3 µM | [2] 25.8 µM | [15] 46.3 µM | [7] 36400 nM | Aromatase (Homo sapiens) 47.2 µM | [9] 25.8 µM | [14] 51.5 µM | [16] 46.3 µM

Clc1ccc(-c2ccc(Cl)c(Cl)c2Cl)c(Cl)c1Cl
not listed: [4] | [13] | [14] | [17] | [18]
inactive: all other assays above

BrC(Br)C(Br)(Br)Br
active: [1] 24.5 µM | [2] 19.4 µM | Aromatase (Homo sapiens) 61.5 µM | [9] 54.8 µM | [14] 54.8 µM
inactive: [3] | [15] | [5] | [6] | [8] | [11] | [12] | [16]

CC(C)CC(C)N (stereo not given)
not listed: [4] | [13] | [19]
inactive: all other assays above

CCCN(CCC)CCc1c[nH]c2ccccc12
active: [1] 53.8 µM | [2] 30.2 µM
not listed: [4] | [8] | [11] | [17] | [18]
inactive: all other assays above

O=c1ssc(Cl)c1Cl
inactive: [3] | [4] | [15] | [6] | [7] | [10] | [11]
active: [1] 48.6 µM | [2] 27.3 µM | Aromatase (Homo sapiens) 15.4 µM | [9] 17.2 µM | [13] 38.9 µM | [14] 24.3 µM | [16] 49 µM

CC(=O)O[C@H]1CC[C@@]2(C)C(=CC[C@@H]3[C@@H]2CC[C@]2(C)C(=O)CC[C@@H]32)C1
active: [5] 811 nM [inconclusive] and 490 nM [inconclusive] | [6] 320 nM and 86.3 nM | [18] 48.6 µM
not listed: [4] | [16] | [17] | [19]
inactive: all other assays above

C[C@@H]1O[C@@H](O[C@H]2C[C@@H](O)[C@]3(CO)[C@H]4[C@H](O)C[C@]5(C)[C@@H](C6=CC(=O)OC6)CC[C@]5(O)[C@@H]4CC[C@]3(O)C2)[C@H](O)[C@H](O)[C@H]1O
active: [15] 0.0425 µM | [7] 531 nM and 163 nM | [13] 13.1 nM and 119 nM | [14] 6.5 nM and 133 nM | [16] 20.8 nM and 266 nM
not listed: [4] | [6] | Aromatase (Homo sapiens) | [12] | [18] | [19]
inactive: all other assays above
